Data as given in publication PMC6212790, “How bacterial xenogeneic silencer rok distinguishes foreign from self DNA in its resident genome”.
The full ranking holds about 33,000 sequences; the median of “e-score” is about -0.037, and the highest 2% start at about 0.34. For the sample, the highest values were picked, then their nearest neighbours and some sequences at random.

The sequences below were run against T1, GST-Rok (full length) (Bacillus subtilis subsp. subtilis str. …, UniProt O34857 1-191) (assay: protein binding microarray; Rok is a gene silencer of Bacillus subtilis; high values mean tight binding). Conditions: protein: recombinant; tags: GST (pTH5325, pDEST15-Magic modified); dsDNA, one strand shown.
T1 sequence: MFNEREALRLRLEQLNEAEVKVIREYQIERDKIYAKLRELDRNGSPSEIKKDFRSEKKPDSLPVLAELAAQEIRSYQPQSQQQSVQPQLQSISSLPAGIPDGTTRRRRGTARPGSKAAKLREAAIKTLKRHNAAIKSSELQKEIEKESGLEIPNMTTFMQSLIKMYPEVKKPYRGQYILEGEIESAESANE
In short: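 Each has a 25-mer constant primer and a 35-mer variable part from a de Bruijn sequence of order 10, covering every non-palindromic 8-mer at least 32 times (palindromic 16). Preference for each 8-mer is given as a rank-based, unitless enrichment score (E-score). Its range runs from 0.5 (most favored) to −0.5 (most disfavored).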

Sequence | binding signal [E-score]
ATTGGTAC | 0.289
ATTTACAA | 0.368
ACCCGCAG | -0.2
ATGAGGGC | -0.183
CGTAAATC | 0.0869
AACTATTA | 0.431
AACTGTTC | 0.004
ATGTAAAT | 0.376
CTATATAC | 0.341
AGTAGGTC | 0.069
ATTTTCTA | 0.397
ATATACAT | 0.302
AGCGCAAA | 0.0549
TTATATAA | 0.399
CACTCAAC | -0.00301
GTGGCTGA | -0.0523
ATACCTAG | 0.31
GCATACTA | 0.325
CGTTAAGA | -0.0916
GTTTGTAA | 0.172
AACTTCTT | -0.00379
AACTACGC | 0.201
ATATATGC | 0.338
AGTAGGAA | 0.231
ATTAGAAA | 0.233
ATGTAGTG | 0.211

Sequence | binding signal [E-score]
TATCTAGA | 0.213
ACCGTACT | 0.0822
ATATTTAA | 0.387
AAACATCT | 0.0882
ATACTAAT | 0.378
GTGTACAA | 0.167
AACCTATA | 0.239
TAAAATTA | 0.199
CGTTGAAG | 0.0718
ATGCTTCG | -0.00471
GAAACGGC | -0.103
AGTAGCCA | -0.0245
GTAAATAC | 0.352
AATACTCA | 0.174
ATATATTA | 0.467
GATAGTTA | 0.391
CGATCTAA | -0.00615
CGTATATA | 0.28
AACTCTGA | 0.0339
TACTAGAA | 0.375
GTAAATAA | 0.234
CATACTAA | 0.125
CGTAATAA | 0.27
CAGAGTTA | -0.0506
GACGACGC | 0.0038
AATTTGGT | 0.177

Sequence | binding signal [E-score]
CCAATCTA | 0.283
ATCAGAGC | -0.105
CCGACCAA | -0.12
GGATATAA | 0.271
ACTATAAT | 0.411
ACGTCAAG | 0.0301
GAAGTATA | 0.169
AAGAAGAG | -0.106
AAAATATA | 0.417
AATTTACC | 0.296
AGGGTACG | -0.168
AGAATCCT | 0.0705
GTATATTA | 0.391
GACTAAAA | 0.123
AACTTTGA | -0.0517
CAAAGCTC | -0.0842
CAACGAGC | -0.148
TACATACA | 0.341
TGGCGCAA | -0.0245
AGCGTCTA | 0.0457
AATTACTA | 0.434
GGATAGTA | 0.208
ACTAAATC | 0.343
GAGTTGAA | 0.00685
AGGCTCGA | -0.0603
CGTATACA | 0.227

Sequence | binding signal [E-score]
ACAATCTA | 0.283
AACAACTT | 0.174
GATTTATA | 0.315
TCTATAGA | 0.36
ATCTATAG | 0.313
GAACTCGC | -0.0505
CAAGTAGA | 0.286
ACGGAAAC | -0.0398
AAATTATG | 0.215
AAACATAT | 0.316
AGTACGCC | -0.149
ACGTTCAA | -0.0397
ACAGAAGG | -0.105
ACTATAGG | 0.0843
GCTCCGGA | -0.102
ATATTTTG | 0.297
AAGCTTCC | -0.103
TCTCGACA | -0.0144
ATTTACTC | 0.0747
AGTTCTAA | 0.15
ATTAAATG | 0.0625
GCAGTAGC | -0.0296
CTTTTTTC | 0.0367
ATAAGAGA | -0.0183
ATAATATG | 0.232
GCACTTAC | -0.0436

Sequence | binding signal [E-score]
AATGTAAT | 0.326
GCCGTGAC | -0.176
GAATCTAA | 0.201
AAAATTTA | 0.293
ACTATACT | 0.26
AGTAGCTA | 0.386
TTCTACAA | 0.392
ATACTAGG | 0.225
GTCTATCA | -0.00992
GGTAGAGA | 0.0752
ATTAGATA | 0.367
ACTAGTCG | 0.292
AGATTTCA | 0.0391
CATTTCGG | 0.0631
TCCTATCA | 0.123
AATAATGG | 0.103
ACCTTAAC | -0.0118
CGTACTAA | 0.217
AATGTATG | 0.272
AAGTGGAG | -0.191
AGTAATAA | 0.197
ACTAGTGG | 0.00757
CTGGTATA | 0.303
AAGTACTA | 0.389
ACCGGACT | -0.00817
ATAGGTGA | 0.0572

Sequence | binding signal [E-score]
GACTAGAA | 0.15
CGGCATGA | -0.101
ACTACTTC | 0.193
AAGGCGGT | -0.0994
ATAGAATA | 0.356
AACTAGCG | 0.241
CCGCTAGG | -0.19
ACATGTAG | 0.338
ATATCTGC | 0.221
CGTTACTC | -0.0623
GAATATCA | 0.18
ATTATATA | 0.468
ATAGAGAG | -0.0418
CGTAGCTA | 0.365
CCGCTGAC | -0.15
ATGAATTG | 0.0516
ACGTTCTC | 0.0202
CATAGATA | 0.3
ATATTTTC | 0.326
GTACAACA | 0.0355
GTAATTGA | 0.246
AAATATGT | 0.338
GCTTCAAC | 0.127
AGACTGAA | 0.0238
CGAAACTA | 0.446
TACAACTA | 0.368

Sequence | binding signal [E-score]
AAACTAGA | 0.355
CCATAAAC | -0.00276
CGCTTTTC | 0.046
AGTTTGAC | -0.0534
AGATTCGG | 0.0606
AGATAGTC | 0.0258
TAGCTTCA | 0.13
AACTATAC | 0.33
GTGGTAAA | 0.192
CTCTATAA | 0.0692
GCATAGGC | -0.0277
GCTAGTCA | -0.0821
AGGTGTCA | -0.0859
CCTCACAG | -0.0675
AGAGGTGA | -0.164
AGTTAAGC | -0.0477
AGTATACA | 0.271
ACAACTAT | 0.33
AATAATAC | 0.332
CGCGGCAA | 0.00655
CATTTTAA | 0.0564
